# Measured values reported in PubChem BioAssay (NCI).
# Compounds without any hit were thinned out: in the full panel of roughly 83,000, 20% have a hit.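 Single-dose data. Exposure time 48 hours. Values below 10 considered active.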 Active and inactive are the calls of the source.
# System: T-47D breast
# Assay: NCI-60 one-dose screen, 48 h (100 = growth as untreated, 0 = no growth, -100 = all killed)
# Conditions: 10 µM unless noted
# Description: Growth inhibition of the T-47D human tumor cell line is measured as a screen for anti-cancer activity. Cells are grown in 96 well plates and exposed to the test compound for 48 hours. Compounds are tested at a single concentration, which is 10^-5 M for most compounds. The reported endpoint is percent growth (GI% or GIPRCNT), where numbers from 0 - 100% represent growth inhibition, and numbers from -100% - 0 represent cell death. For example, a value of 40 represents 60% growth inhibition. A value of 0 means no net growth occurred over the course of the experiment. A value of -40 indicates 40% of cells at the beginning of the experiment died by the end of the experiment. A value of -100 means all cells are dead at the end of the experiment.
# NCI-60 Human Tumor Cell Lines Screen was performed using the standard one-dose NCI protocol, which is described in more detail at https://dtp.cancer.gov/discovery_development/nci-60/default.htm.
# Compounds with GIPRCNT values below 10 were considered active. Activity score was based on GIPRCNT using the following formula: […]
# Score is 0 for GIPRCNT values of 100 or above, 50 for GIPRCNT values of 0, and 100 for GIPRCNT values of -100.
row,SMILES,growth
1,CCOP(=O)(OCCCl)c1nc(-c2ccc(C)cc2)oc1NCc1ccccc1 (stereo not given),48.1% (inactive)
2,S=C(Nc1ccc(OCc2nc3ccccc3[nH]2)cc1)NC1CCCCC1,88.5% (inactive)
3,CCCCCCCCOc1cccc(S(=O)(=O)Nc2ccc(C)cc2C(=O)O)c1,105% (inactive)
4,N#Cc1c(-c2ccc(Cl)cc2)nc2n[nH]c(-c3ccc(Cl)cc3)c2c1-c1ccc(C(F)(F)F)cc1,-2.6% (active)
5,CCN1CCN(Cc2ccc(C(=O)Nc3cccc(C#Cc4cccc5[nH]nc(N)c45)c3)cc2C(F)(F)F)CC1,-67.2% (active)
6,C=C1CC[C@@H]2[C@]3(C)COC(c4cn(-c5ccccc5)nc4-c4ccccc4)O[C@@H]3CC[C@@]2(C)[C@@H]1C/C=C1/C(=O)OC[C@H]1O (stereo not given in full),-62.9% (active)
7,Cc1ccc(-c2nc(C#N)c(S(=O)(=O)N3CCN(S(=O)(=O)c4ccccc4)CC3)o2)cc1,-1.54% (active)
8,C=C1CCC2C3(C)COC(c4ccccc4)OC3CCC2(C)C1CC(NCc1ccccc1)C1=CCOC1=O (stereo not given),63.6% (inactive)
9,COc1ccc2[nH]cc(-c3cc(N)n4nc(-c5cn(C)c6ccccc56)cc4n3)c2c1,-73.3% (active)
10,Cn1cc(-c2cc(N)n3nc(-c4cn(C)c5ncc(Br)cc45)cc3n2)c2cc(Br)cnc21,-4.13% (active)
11,Cc1occc1C(=O)NN1C(=O)/C(=C/C=C/c2ccc([N+](=O)[O-])o2)SC1=S,-15.9% (active)
12,O=C(NNc1nc2cc(C(F)(F)F)ccc2n2cccc12)c1cnccn1,-74% (active)
13,O=C(NNc1ccccc1)n1c(=O)c2ccccc2c(=O)n1-c1ccccc1,87.9% (inactive)
14,CC1(C)CC[C@]2(C(=O)O)CC[C@]3(C)C(=CCC4[C@@]5(C)C[C@@H](O)[C@@H]6OC(c7ccco7)OC[C@@]6(C)C5CC[C@]43C)C2C1 (stereo not given in full),46.4% (inactive)
15,O=c1c2ccccc2nc(-c2ccccc2)n1/N=C/c1ccc2ccccc2c1,56.4% (inactive)
16,Cn1cc(-c2nc(N)nnc2-c2c[nH]c3ccc(F)cc23)c2cc(Br)cnc21,43.5% (inactive)
17,O=c1onc(-c2cc3ccccc3nc2Cl)n1-c1cccc2ccccc12,3.09% (active)
18,Cc1ccc(C(SCCNCc2cc(N(C)C)ccn2)(c2ccccc2)c2ccccc2)cc1,-39% (active)
19,O=C(N/N=C/c1ccc(-c2ccc(O)cc2)o1)c1[nH]c2ccc(Br)cc2c1-c1ccccc1,19% (inactive)
20,COc1cc(-c2nc3cc(Cl)c(Cl)cc3[nH]2)ccc1OCc1nnc(-c2cccs2)o1,84% (inactive)

row,SMILES,growth
1,CC(=O)Oc1ccccc1C(=O)[Se]C(=NC1CCCCC1)NC1CCCCC1,-43.3% (active)
2,COc1cc(-c2ccc(/C=N/NC(=O)c3[nH]c4ccc(Br)cc4c3-c3ccccc3)s2)cc(OC)c1OC,73.9% (inactive)
3,CCC(C)(C)c1ccc(OCCCCN2CCN(c3ccncc3)CC2)cc1,-41.6% (active)
4,N#Cc1c(-c2ccccc2Cl)cc(-c2c[nH]c3ccccc23)[nH]c1=O,65% (inactive)
5,O=C(O)c1ccc(-c2ccc(/C=N/NC(=O)c3[nH]c4ccc(Br)cc4c3-c3ccccc3)s2)cc1,16% (inactive)
6,Cn1cc(-c2nc(N)nnc2-c2c[nH]c3ccc(F)cc23)c2cccnc21,19.4% (inactive)
7,COc1ccc2oc3c4[nH]c5ccccc5c4c4c(c3c2c1)C(=O)N(C(=O)OC(C)(C)C)C4=O,-7.22% (active)
8,CC1=C(C(=O)OC(C)C)C(c2cccc(O)c2)NC(=S)N1 (stereo not given),93.7% (inactive)
9,COc1cc2oc(-c3cccc(C(=O)Nc4cccc([N+](=O)[O-])c4)c3)cc(=O)c2c(OC)c1OC,26.8% (inactive)
10,Cc1cccc(Nc2nc3ccccc3nc2/C=C/c2ccc(F)cc2)c1,78.9% (inactive)
11,C=C1CCC2C3(C)COC(c4ccc(F)cc4)OC3CCC2(C)C1CC(O)C1=CCOC1=O (stereo not given),31.6% (inactive)
12,COc1cc(/C=C/C(=O)c2ccccc2)ccc1Oc1nc(Nc2ccc(F)cc2)nc(N(C)C)n1,13% (inactive)
13,C=C1CCC2C3(C)COC(c4cc(F)cc(F)c4)OC3CCC2(C)C1CC(O)C1=CCOC1=O (stereo not given),40.5% (inactive)
14,Cc1cc(C)cc(NC(=O)Cn2cc(COn3nnc4ccccc43)nn2)c1,100% (inactive)
15,CC1=C(C(=O)c2ccccc2)C(c2cccc3ccccc23)n2c(nc3ccccc32)N1 (stereo not given),89.9% (inactive)
16,CCCCCCCCc1ccc(C(=O)Nc2cccc(P(=O)(O)O)c2)cc1,125% (inactive)
17,C=C1CC[C@@H]2[C@]3(C)COC(c4cn[nH]c4-c4ccc(Br)cc4)O[C@@H]3CC[C@@]2(C)[C@@H]1C/C=C1/C(=O)OCC1O (stereo not given in full),12.2% (inactive)
18,COC(=O)/C=C/c1cccc2c1C(=O)NC(C)(c1cc3cc4ccccc4cc3oc1=O)N2 (stereo not given),71.8% (inactive)
19,c1ccc(-c2csc(Nc3cccc(Nc4nc(-c5ccccc5)cs4)c3)n2)cc1,24% (inactive)
20,Nc1n[nH]c2cccc(C#Cc3cccc(NC(=O)c4cccc(Cl)c4)c3)c12,7.26% (active)
